Rows were chosen to be rich in hits. Some 12% of all compounds tested hit in one or more screens of this group.
G9a inh: qHTS Assay for Inhibitors of Histone Lysine Methyltransferase G9a. G9a H3K9 monomethylation, AlphaScreen, 2 h. Potency, µM (series often up to 102 µM), for inactives: at the top dose activity, negative = inhibition, actives largely listed as inhibitors. hit rate 8.8% among 350,000. AID 504332, 2011; also: % is scaled to controls: 0 for no effect and ±100 for the full control effect; nearly all actives have a fitted effect of over 75% in size
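Using a bead-based AlphaScreen, monomethylated H3K9 product from 2 h room-temperature reactions (G9a 20 nM, peptide 500 nM, SAM 20 uM) was detected with 0.5 ug/mL rabbit anti-H3K9me1 antibody.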
HP1b binding inh: HTS for Inhibitors of HP1-beta Chromodomain Interactions with Methylated Histone Tails. Potency, µM (highest dose often 114 µM), without a hit: at the top dose activity change, negative = inhibition, usual class: inhibitors. hit rate 0.56% among 390,000. AlphaScreen HP1-beta / biotin-H3K9me3 peptide binding; also: nearly all actives have a fitted effect of over 70% in size
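Compound inhibition of the preformed complex between 50 nM HP1-beta and 50 nM biotinylated H3K9me3 peptide was read by AlphaScreen. Buffer was PBS pH 7.4 with 0.01% Tween-20. Incubations ran 30 min at room temperature, with 10 ug/mL donor/acceptor beads.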
L3MBTL1 block: qHTS Assay for the Inhibitors of L3MBTL1. Lethal(3)malignant brain tumor-like protein 1 (Homo sapiens), Q9Y468. AlphaScreen L3MBTL1–H3K9me1 peptide binding. Potency, µM (highest dose often 57.1 µM), inactives show at the top dose activity, negative = inhibition, most hits filed as inhibitors. hit rate 0.66% among 230,000. AID 485360, 2010; also: % is scaled to controls: 0 for no effect and ±100 for the full control effect; nearly all actives have a fitted effect of over 60% in size
Target sequence (Q9Y468 whole entry, looked up): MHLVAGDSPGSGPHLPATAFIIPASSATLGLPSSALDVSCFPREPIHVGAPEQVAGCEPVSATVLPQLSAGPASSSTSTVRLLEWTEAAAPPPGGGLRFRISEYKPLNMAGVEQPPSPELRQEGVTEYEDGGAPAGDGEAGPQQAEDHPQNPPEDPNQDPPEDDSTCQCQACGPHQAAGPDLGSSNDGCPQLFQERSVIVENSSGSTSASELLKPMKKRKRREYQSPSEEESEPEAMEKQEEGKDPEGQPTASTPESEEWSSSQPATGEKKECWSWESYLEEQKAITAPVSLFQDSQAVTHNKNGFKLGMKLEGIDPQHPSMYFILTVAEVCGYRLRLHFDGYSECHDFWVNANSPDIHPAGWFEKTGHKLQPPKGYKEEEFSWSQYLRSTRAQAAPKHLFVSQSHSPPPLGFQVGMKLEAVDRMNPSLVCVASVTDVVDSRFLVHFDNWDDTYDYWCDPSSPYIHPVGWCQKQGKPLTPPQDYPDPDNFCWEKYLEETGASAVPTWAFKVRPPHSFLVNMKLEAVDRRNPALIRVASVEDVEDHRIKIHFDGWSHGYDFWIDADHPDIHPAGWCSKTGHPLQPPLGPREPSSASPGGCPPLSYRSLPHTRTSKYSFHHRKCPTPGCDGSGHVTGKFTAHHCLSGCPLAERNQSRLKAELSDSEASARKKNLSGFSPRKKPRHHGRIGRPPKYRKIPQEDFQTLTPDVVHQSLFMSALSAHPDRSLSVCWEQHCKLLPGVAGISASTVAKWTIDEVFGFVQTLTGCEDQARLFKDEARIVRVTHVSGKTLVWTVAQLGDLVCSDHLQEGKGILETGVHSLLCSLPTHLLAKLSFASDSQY
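L3MBTL1 50 nM + b-AHA-H3(1-15)K9me1 75 nM, 30 min RT; compound added, 30 min RT; streptavidin donor/Ni-chelate acceptor beads 10 ug/mL each final, 30 min RT dark; AlphaScreen read.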
JMJD2A Tudor: qHTS Assay for Inhibitors of JMJD2A-Tudor Domain; Lysine-specific demethylase 4A (Homo sapiens), O75164; AlphaScreen JMJD2A-Tudor / H3K4me3 peptide binding; Potency, µM (doses to about 114 µM), for inactives: at the highest dose activity change, negative = inhibition, usual class: inhibitors; hit rate 4.4% among 390,000; also: % is scaled to controls: 0 for no effect and ±100 for the full control effect; nearly all actives have a fitted effect of over 50% in size
BAZ2B inh: qHTS Assay for Inhibitors of BAZ2B; Bromodomain adjacent to zinc finger domain protein 2B (Homo sapiens), Q9UIF8; hit rate 4.4% among 360,000; Potency, µM (series often up to 114 µM), for inactives: at the top dose activity change, negative = inhibition, hits mostly inhibitors; AlphaScreen BAZ2B-H3K14Ac peptide displacement; AID 504333, 2011; also: % is scaled to controls: 0 for no effect and ±100 for the full control effect; nearly all actives have a fitted effect of over 60% in size
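AlphaScreen luminescence quantifies BAZ2B engagement of H3K14Ac peptide; the protein and biotinylated peptide are both at 50 nM final, buffer PBS pH 7.4 with 0.01% Tween-20, all steps at room temperature.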
Sfp inh: qHTS Assay for Inhibitors of Bacillus subtilis Sfp phosphopantetheinyl transferase (PPTase) | hit rate 3.5% among 310,000 | Biochemical Sfp PPTase activity, qHTS | 4'-phosphopantetheinyl transferase ffp (Bacillus subtilis), Q9F4F7 | Potency, µM, inactives show largest response in the series, negative = inhibition, most hits filed as inhibitors | AID 1490, 2009;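 also: the enzyme is Sfp with the accession as filed and its product quenches rhodamine fluorescence; 0% = enzyme reaction without inhibitor and -100% = no enzyme wells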
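After 15 min at room temperature with compound, 15 nM Sfp received 5 uM rhodamine-CoA plus 12.5 uM BHQ-2-ybbR (50 mM Hepes pH 7.6, 10 mM MgCl2). Rate came from the fluorescence difference over 30 min, ex 525/em 598 nm.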
Active calls of the source: *; u = inconclusive; x = not tested or not shown; [ ] = another dose, or the depositor's remark. Calls follow the shape of the dose curve; as a rule, active = well fitted curve in the direction sought with a large enough effect; inconclusive = small, poorly fitted or top-dose-only effect, or another doubt; inactive = no such curve, though single readings can be large; an effect the other way counts as inactive or inconclusive. Potency is read from the fitted curve at half-maximal effect.

SMILES	G9a inh	HP1b binding inh	L3MBTL1 block	JMJD2A Tudor	BAZ2B inh	Sfp inh
COc1ccc(S(=O)(=O)NCC2CCCN(C(=O)CC3CCCC3)C2)cc1 (stereo unspecified)	7%	27%	-4%	-8%	-17%	6%
COCCNC(=O)c1cnc2sc(N3CCCCC3)nn2c1=O	6%[59 µM]	16%	x	-10%	-5%	x
Cc1ccc(C(=O)N(C)CC(=O)Nc2cccc(F)c2)cc1S(=O)(=O)N1CCCCC1	-5%[0.501 µM]	17%	-6%	-11%	-19%	x
COc1ccc(CSCCc2n[nH]c(=S)n2-c2ccccc2)cc1	u	-3%	u	50µM*	u	-29%
CC(C)S(=O)(=O)C1=NSC2=NC(=O)/C(=C\c3ccc(-c4ccccc4)o3)C(=N)N21	u	1%	9%	-26%	u	-1%
COc1ccc(/C=C2\Sc3ccc(C(=O)N4CCCC4)cc3N(C)C2=O)cc1OC	45µM*	25%	x	-12%	-31%	-23%
O=C(NNC(=S)Nc1ccc(Br)cc1)c1cccnc1	10µM*	10%	x	-16%	-1%	22%
CCCC(=O)O[C@]1(C(=O)COC(C)=O)CC[C@H]2C3C[C@H](F)C4=CC(=O)C=CC4(C)[C@@]3(F)[C@@H](O)CC21C (stereo partly specified)	-6%[12.7 µM]	x	x	x	x	5%
O=C1/C(=C/c2c[nH]c3ccccc23)CCC/C1=C\c1c[nH]c2ccccc12	u	2%	-20%	-24%	u	50µM*
O=Cc1ccc(OC2C=CC(c3ccccc3)OC2CO)cc1 (stereo unspecified)	x	x	x	x	x	8%
Cn1cccc1Cc1nnc(SCC(=O)Nc2ccc(F)cc2F)n1-c1ccc(F)cc1	-1%[59 µM]	15%	-12%	-26%	u	-3%
O=S(=O)(Nc1cccnc1)c1cccc2ccccc12	x	10%	x	-10%	x	x
Cc1c(C(=O)NCc2cccnc2)sc2nc(-c3ccccc3)cn12	-4%	39%	-2%	-10%	-3%	-2%
O=c1oc2ccccc2c(N2CCCC2)c1CN1CCCC1	56µM*	35%	x	-11%	-1%	3%
O=C(CN1CCN(c2ccccn2)CC1)N1c2ccccc2CCc2ccccc21	8.9µM*	18µM*	-5%	3.2µM*	32µM*	3%
CN1CCc2c(sc3c2c(=O)n(-c2ccccc2)c2n[nH]c(=S)n32)C1	5µM*	34%	2%	40µM*	-5%	40µM*
COc1ccc(S(=O)(=O)/N=C2/NC(=O)/C(=C\c3cc(OC)c(OC)cc3[N+](=O)[O-])S2)cc1	-45%[59 µM]	-6%	x	-32%	u	20%
CN(C)c1ccc(/C=C2\SC(=O)N(CC(O)Cn3c4ccccc4c4ccccc43)C2=O)cc1 (stereo unspecified)	9%[59 µM]	16%	-3%	-25%	-3%	16%
CN1/C(=C\C(=S)NC(=O)c2cccc(Br)c2)C(C)(C)c2ccccc21	14µM*	u	-11%	20µM*	10µM*	u
Cc1c(S(=O)(=O)c2ccccn2)c(N)n(Cc2ccccc2Cl)c1C	x	10%	x	-31%	u	-15%
O=C(CCS(=O)(=O)c1ccccc1)N(CCCN1CCOCC1)c1nc2ccccc2s1	40µM*	55%	3%	-4%	-17%	x
COc1ccc(O)c(C(=O)c2cnn(-c3ccccc3)c2)c1	4.5µM*	-15%	x	-32%	-27%	-1%
Cc1ccc(S(=O)(=O)N2C(=O)/C(=C3\SC(=S)NC3=O)c3ccccc32)cc1	u	x	x	x	u	2%
Cc1nn(C(C)C(=O)NCCCN2CCCCCC2)c(=O)c2c1sc1ccccc12 (stereo unspecified)	50µM*	16%	x	50µM*	-22%	1%
S=C(Nc1ccccc1)Nn1cnnc1	1.4µM*	-19%	2%	-26%	u	13µM*
Nc1c(C(=O)O)sc2nc(-c3ccccc3)c3c(c12)CCCC3	6.3µM*	17%	2%	-20%	-8%	35µM*
COc1ccc(C2(C(=O)Nc3ccc(S(=O)(=O)Nc4nc(C)cc(C)n4)cc3)CCCC2)cc1OC	50µM*	3%	3%	-19%	-11%	4%
